# Assay results: ChEMBL document CHEMBL3988442, “University of Dundee, Small-Polar-MMV Screening Library” (2021)
# For some assays here: Results with a measured potency or affinity are listed apart.
# How the values were obtained:
# Design in all cases: scale not given: direction of the effect not stated beside the values
# [1] = biological target: Protein translocase subunit SecA (Escherichia coli (strain K12)) (UniProt P10408); assay: Assay to Identify E. coli SecA ATPase Inhibitors; assay type: functional; settings: 30 µM
# [2] = biological target: T1, Ubiquitin-activating enzyme e1, putative (Leishmania donovani (strain BPK282A1)) (UniProt E9BSI1); assay: Leishmania donovani Ubiquitin Activating Enzyme (LdE1); assay type: functional; settings: 30 µM
# T1 sequence (whole entry): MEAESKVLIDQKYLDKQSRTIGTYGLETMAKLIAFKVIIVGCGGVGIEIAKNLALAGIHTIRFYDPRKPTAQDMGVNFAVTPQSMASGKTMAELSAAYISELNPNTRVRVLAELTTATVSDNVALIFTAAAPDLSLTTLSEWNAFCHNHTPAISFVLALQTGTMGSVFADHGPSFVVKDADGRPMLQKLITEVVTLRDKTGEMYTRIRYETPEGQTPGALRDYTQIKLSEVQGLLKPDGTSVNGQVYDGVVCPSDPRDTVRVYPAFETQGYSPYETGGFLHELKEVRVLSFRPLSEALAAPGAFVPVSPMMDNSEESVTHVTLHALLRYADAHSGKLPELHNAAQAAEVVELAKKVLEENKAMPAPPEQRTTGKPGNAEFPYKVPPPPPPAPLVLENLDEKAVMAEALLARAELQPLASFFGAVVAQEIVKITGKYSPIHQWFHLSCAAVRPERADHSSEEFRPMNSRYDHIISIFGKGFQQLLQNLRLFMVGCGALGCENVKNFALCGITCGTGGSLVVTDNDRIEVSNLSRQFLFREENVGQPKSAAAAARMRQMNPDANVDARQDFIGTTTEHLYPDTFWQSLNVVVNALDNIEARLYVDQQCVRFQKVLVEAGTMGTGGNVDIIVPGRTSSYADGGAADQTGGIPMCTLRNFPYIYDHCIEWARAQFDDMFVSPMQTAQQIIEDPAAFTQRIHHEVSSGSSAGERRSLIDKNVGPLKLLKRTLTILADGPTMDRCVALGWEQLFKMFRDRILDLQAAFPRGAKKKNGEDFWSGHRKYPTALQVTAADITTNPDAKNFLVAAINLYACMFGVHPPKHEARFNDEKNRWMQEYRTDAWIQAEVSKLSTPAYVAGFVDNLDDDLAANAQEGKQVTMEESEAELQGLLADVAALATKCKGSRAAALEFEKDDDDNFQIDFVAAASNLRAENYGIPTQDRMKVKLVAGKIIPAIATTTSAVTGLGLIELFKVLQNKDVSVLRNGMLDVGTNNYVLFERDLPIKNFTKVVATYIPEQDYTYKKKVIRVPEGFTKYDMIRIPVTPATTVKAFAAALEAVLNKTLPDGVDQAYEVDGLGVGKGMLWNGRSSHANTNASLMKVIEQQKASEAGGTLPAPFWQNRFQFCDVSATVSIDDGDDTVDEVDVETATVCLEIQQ
# [3] = biological target: AMP-activated protein kinase, AMPK (Homo sapiens) (UniProt P54646+O43741+P54619+Q9UGJ0+Q9Y478+Q13131+Q9UGI9); assay: AMP-dependent Kinase enzyme assay. An in vitro enzyme assay that detects ADP turnover that is directly proportional to AMPK activity. This uses naive AMPK that is activated during the assay with MK-8722; assay type: functional; settings: 30 µM
# [4] = biological target: Sialic acid-binding Ig-like lectin 9 (Homo sapiens) (UniProt Q9Y336); assay: Hs-Siglec9 ALPHAscreen SOP 20170721; settings: 10 µM
# Trypanosoma cruzi = assay: Trypanosoma cruzi phosphomannomutase and mannose-1-phosphate guanylyltransferase assay; assay type: functional; settings: 10 µM
# [5] = biological target: T2, Arginase-2, mitochondrial (Homo sapiens) (UniProt P78540); assay: in vitro enzyme assay to detect the production of urea directly proportional to the activity of Arginase II; assay type: functional; settings: 33.3 µM; further: in the data most compounds retested in dose-response had high values
# T2 sequence (whole entry): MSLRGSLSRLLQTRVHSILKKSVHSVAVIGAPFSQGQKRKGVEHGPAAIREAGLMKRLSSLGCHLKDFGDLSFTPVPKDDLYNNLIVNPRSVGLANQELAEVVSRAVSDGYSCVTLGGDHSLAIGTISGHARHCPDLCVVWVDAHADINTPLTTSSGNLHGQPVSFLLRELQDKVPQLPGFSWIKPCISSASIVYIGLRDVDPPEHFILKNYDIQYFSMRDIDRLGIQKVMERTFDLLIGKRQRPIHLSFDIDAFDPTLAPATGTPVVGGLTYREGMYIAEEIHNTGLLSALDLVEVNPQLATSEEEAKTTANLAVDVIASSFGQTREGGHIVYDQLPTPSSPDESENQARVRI
# [6] = biological target: T3, Proteasome subunit beta (Trypanosoma cruzi) (UniProt O96673); assay: Trypanosoma cruzi proteasome chymotrypsin-like activity (TcProtChymo) assay.; further: in the data most compounds retested in dose-response had high values; assay type: functional; settings: 9.37 µM
# T3 sequence (whole entry): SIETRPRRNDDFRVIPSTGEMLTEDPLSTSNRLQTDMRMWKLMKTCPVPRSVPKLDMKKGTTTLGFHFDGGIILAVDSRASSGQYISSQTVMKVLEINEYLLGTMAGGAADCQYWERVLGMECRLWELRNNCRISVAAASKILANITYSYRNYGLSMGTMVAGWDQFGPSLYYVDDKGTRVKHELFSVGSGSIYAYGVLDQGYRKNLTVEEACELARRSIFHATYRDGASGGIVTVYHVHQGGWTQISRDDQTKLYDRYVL
# Homo sapiens = species: Homo sapiens; assay: To identify inhibition of the IFN signalling (Jak-Stat) pathway via expression of an eGFP reporter gene under the control of an IFN-stimulated response element (ISRE) containing MxA promoter.; assay type: functional; settings: 30 µM
# [7] = biological target: T4, Tyrosyl-tRNA synthetase, putative (Trypanosoma cruzi (strain CL Brener)) (UniProt Q4DSP6); assay: Trypanosoma cruzi tyrosyl tRNA synthetase (TcYRS) _High Tyrosine SOP; assay type: functional; settings: 30 µM; further: in the data most compounds retested in dose-response had high values
# T4 sequence (whole entry): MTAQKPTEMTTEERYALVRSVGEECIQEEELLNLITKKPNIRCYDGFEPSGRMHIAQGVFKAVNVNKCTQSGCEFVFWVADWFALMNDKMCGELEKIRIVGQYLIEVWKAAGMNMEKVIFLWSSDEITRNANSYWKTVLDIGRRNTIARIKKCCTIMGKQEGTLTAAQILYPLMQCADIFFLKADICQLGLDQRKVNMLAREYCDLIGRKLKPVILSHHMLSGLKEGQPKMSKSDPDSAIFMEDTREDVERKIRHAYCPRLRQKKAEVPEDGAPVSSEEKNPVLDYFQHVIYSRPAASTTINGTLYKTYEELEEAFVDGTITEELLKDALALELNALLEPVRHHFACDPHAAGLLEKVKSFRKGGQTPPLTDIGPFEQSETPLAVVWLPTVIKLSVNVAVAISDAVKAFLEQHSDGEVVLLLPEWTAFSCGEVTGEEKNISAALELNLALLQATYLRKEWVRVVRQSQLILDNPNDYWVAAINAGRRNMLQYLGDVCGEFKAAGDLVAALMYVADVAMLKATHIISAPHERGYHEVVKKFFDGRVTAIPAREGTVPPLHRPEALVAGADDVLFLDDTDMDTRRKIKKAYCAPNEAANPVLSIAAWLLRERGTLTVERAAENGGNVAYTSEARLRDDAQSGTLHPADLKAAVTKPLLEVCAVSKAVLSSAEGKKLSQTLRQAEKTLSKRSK
# [8] = biological target: T4, Tyrosyl-tRNA synthetase, putative (Trypanosoma cruzi (strain CL Brener)); assay: Trypanosoma cruzi tyrosyl tRNA synthetase (TcYRS) SOP; assay type: functional; settings: 30 µM
# [9] = biological target: Chromo domain-containing protein 1 (Saccharomyces cerevisiae (strain ATCC 204508 / S288c) (Baker's yeast)) (UniProt P32657); assay: ScCHD-1 Enzyme Inhibition Assay; assay type: functional; settings: 30 µM; further: in the data most compounds retested in dose-response had high values
# Sequence of Chromo domain-containing protein 1 (Saccharomyces cerevisiae (strain ATCC 204508 / S288c) (Baker's yeast)) (P32657 whole entry, the tested form may be a part): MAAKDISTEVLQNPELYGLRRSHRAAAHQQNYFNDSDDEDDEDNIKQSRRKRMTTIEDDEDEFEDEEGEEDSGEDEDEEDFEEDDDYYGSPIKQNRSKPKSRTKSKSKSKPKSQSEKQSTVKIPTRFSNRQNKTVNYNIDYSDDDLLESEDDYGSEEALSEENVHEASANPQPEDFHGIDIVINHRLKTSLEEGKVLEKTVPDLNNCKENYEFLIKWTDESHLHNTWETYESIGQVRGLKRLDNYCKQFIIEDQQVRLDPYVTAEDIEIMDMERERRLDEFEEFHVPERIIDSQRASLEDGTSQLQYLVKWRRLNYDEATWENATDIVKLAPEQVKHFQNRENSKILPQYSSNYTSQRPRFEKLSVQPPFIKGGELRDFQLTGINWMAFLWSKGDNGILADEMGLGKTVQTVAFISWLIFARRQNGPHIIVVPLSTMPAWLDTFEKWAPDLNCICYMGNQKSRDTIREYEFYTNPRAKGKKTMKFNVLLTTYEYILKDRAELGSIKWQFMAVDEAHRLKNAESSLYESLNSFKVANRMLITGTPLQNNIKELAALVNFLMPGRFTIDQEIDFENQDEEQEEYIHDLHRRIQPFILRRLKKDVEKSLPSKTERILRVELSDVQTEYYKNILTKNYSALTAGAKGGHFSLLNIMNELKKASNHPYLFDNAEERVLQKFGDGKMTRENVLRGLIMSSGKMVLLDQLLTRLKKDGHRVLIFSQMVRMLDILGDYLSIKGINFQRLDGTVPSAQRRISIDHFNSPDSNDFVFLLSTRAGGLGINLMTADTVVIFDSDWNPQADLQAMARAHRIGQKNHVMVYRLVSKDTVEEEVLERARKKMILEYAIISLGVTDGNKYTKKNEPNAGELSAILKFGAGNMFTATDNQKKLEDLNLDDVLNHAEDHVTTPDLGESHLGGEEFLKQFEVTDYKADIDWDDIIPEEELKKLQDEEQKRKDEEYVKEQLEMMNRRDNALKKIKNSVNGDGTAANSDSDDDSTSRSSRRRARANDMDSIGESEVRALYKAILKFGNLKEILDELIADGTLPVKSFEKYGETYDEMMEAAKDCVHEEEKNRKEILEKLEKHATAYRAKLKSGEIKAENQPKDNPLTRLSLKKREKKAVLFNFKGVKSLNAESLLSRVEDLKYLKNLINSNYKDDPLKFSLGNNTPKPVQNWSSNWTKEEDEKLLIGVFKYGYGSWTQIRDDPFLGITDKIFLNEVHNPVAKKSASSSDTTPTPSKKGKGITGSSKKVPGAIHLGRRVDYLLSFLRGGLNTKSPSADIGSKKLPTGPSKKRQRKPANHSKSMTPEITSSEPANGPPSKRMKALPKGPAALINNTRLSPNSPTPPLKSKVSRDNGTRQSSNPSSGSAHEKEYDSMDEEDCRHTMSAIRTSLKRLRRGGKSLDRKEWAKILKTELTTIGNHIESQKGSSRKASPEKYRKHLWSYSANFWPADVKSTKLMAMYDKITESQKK
# Sequence of Protein translocase subunit SecA (Escherichia coli (strain K12)) (P10408 whole entry): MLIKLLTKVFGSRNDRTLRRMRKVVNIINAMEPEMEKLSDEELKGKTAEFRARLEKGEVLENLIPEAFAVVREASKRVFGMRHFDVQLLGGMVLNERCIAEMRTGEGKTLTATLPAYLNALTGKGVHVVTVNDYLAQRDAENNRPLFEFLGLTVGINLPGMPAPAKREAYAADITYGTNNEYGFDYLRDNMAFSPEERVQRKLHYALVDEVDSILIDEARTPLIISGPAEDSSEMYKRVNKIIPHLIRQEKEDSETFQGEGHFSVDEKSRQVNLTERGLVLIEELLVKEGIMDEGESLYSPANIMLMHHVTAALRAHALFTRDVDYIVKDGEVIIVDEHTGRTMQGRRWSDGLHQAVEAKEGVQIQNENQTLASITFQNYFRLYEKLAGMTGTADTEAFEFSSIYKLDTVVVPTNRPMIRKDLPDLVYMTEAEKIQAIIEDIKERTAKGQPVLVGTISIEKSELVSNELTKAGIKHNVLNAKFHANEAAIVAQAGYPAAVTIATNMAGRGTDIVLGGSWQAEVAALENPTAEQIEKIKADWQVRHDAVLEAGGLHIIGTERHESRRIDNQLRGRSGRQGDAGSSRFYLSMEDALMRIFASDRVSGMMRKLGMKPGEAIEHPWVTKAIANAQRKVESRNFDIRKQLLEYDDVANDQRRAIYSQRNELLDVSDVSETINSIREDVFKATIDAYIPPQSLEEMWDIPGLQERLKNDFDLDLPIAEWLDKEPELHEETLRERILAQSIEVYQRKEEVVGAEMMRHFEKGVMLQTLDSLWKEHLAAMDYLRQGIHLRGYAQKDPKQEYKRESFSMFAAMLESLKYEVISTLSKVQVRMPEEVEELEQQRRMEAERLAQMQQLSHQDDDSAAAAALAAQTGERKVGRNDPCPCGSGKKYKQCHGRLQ
# Sequence of Sialic acid-binding Ig-like lectin 9 (Homo sapiens) (Q9Y336 whole entry): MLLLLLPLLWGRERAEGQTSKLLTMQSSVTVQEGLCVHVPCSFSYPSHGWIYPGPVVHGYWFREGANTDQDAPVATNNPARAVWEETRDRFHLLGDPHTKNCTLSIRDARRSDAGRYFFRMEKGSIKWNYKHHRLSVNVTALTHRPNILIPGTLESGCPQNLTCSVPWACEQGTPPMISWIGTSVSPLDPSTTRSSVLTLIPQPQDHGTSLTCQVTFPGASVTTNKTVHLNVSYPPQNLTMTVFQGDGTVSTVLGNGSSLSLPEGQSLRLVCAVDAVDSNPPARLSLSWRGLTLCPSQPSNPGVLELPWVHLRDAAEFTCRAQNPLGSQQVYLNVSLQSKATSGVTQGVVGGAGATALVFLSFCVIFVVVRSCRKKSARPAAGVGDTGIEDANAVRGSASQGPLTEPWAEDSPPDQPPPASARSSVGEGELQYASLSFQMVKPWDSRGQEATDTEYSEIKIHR
Structure (SMILES),Percent Effect [1] [%],Percent Effect [2] [%],Percent Effect [3] [%],Percent Effect [4] [%],Percent Effect (Trypanosoma cruzi) [%],Percent Effect [5] [%],Percent Effect [6] [%],Percent Effect (Homo sapiens) [%],Percent Effect [7] [%],Percent Effect [8] [%],Percent Effect [9] [%]
CNc1nc(C(=O)N2CCCC(c3nccn3CC3CCC3)C2)cs1 (configuration not stated),-5.42,8.22,-0.395,-0.171,1.96,0.455,7.81,0.132,6.45,-22.5,-6.79
CCc1ccc(CN2CCCC(CO)(CCOC)C2)cc1 (configuration not stated),-2.06,-5.41,-3.48,-7.57,-4.79,-6.7,-0.258,-5.11,-1.07,1.24,1.15
CO[C@@H]1CC[C@H]2[C@H]1OCCN2C(=O)c1ccc(C)o1,2.4,10.4,173,-12.1,-7.2,-11,14.1,22.1,-3.17,-1.28,-14
Cc1cc(S(=O)(=O)N2CCCc3ccc(F)cc32)sc1C(=O)O,-6.14,0,3.45,0.802,-1.85,4.69,1.74,12.6,-23.5,-33.3,-2.04
CC(=O)Nc1nc(C2CCN(C(C)=O)CC2)cs1,0.424,8,6.04,-0.593,-4.33,0.699,11.2,4.06,6.38,6.41,-3.5
CC(=O)c1cc(CC(=O)NCc2c(F)cccc2F)cs1,2.08,5.41,-0.986,2.88,4.44,10.5,2.76,17.2,0.529,7.32,0.311
NC(=O)CN1CC2(CCC1=O)CCN(Cc1cc(F)ccc1Cl)CC2,-3.36,16,-3.98,13.3,7.5,5.73,18,8.19,3.83,18.5,-5.6
O=C(Cn1ccnc1)N1C[C@@H]2CC[C@H](Oc3ccccc3)[C@@H]2C1,-4.17,9.46,7.42,-4.28,2.77,-1.16,16.2,12.3,3.23,11.7,-11.8
COc1ccccc1CNC(=O)Cn1ncc2c1c(C)nn2C,-2.51,6.67,1.32,6.52,-7.86,-15,12.8,-0.504,5.29,7.69,-9.43
CN1C(=O)C(C)(C)COc2cc(NS(=O)(=O)c3ccccc3)ccc21,-2.86,8.22,-14,10.6,-0.979,2.27,14.2,46.6,-8.6,12.5,-7.69
CC(C(N)=O)N(C)CCCc1cc(-c2ccccc2)no1 (configuration not stated),-2.48,13.5,3.69,0.652,-9.75,-0.185,7.54,10.5,5.94,13.4,-3.63
COc1cc(NC(=O)c2cc(C)sc2C)c(C(=O)N(C)C)cc1OC,0.25,7.79,-2.17,6.61,4.42,-37.2,19.1,-8.35,4.3,13.6,-1.78
CN1CCC(CCNC(=O)c2ccc(N(C)S(C)(=O)=O)cc2Cl)CC1,-4.43,-10.4,-1.14,0.479,-3.44,29,6.16,-1.88,0,-3.7,2.38
CC(C)c1nc2n(n1)CC(NCc1nnc(-c3ccco3)o1)CC2 (configuration not stated),-2.41,0,-14.3,-0.788,5.94,0.802,-3.06,-2.24,3.45,6.17,-0.171
CC(C(=O)NCc1cccc(N2CC=CC2)c1)n1cccn1 (configuration not stated),-6.41,0,3.53,1.65,-1.5,-1.15,-1.5,22.9,0.49,-2.44,-1.88
CCn1cc(CN2CCCN(C(=O)c3ccn(C)c(=O)c3)CC2)cn1,-0.55,20.8,-9.71,-17.4,4.02,-0.632,10.9,11.6,10.5,23.5,-18.6
CCN1CCN(Cc2coc(-c3cccc(F)c3)n2)CC1,-2.72,18.2,-12.3,-3.56,5.06,-0.356,16.6,-3.8,9.71,12.2,-12
Cc1ncsc1C(=O)Nc1cccc(OCC(F)F)n1,-4.44,2.63,10.6,1.18,-4.19,-8.28,22.5,31.7,3.19,7.79,-0.476
CN(C)CC1CN(c2cnc3ccccc3n2)CCO1 (configuration not stated),-0.138,22.8,-4.08,-7.06,3.49,6.84,12.7,19.6,7.39,26.6,-5.98
CCn1cnnc1CNC(=O)N1CCN(c2cccc(OC)c2)CC1,-4.11,20.8,-7.68,2.16,-3.75,-0.356,12.3,25.9,12.6,14.6,-9.3
Cc1cnc(C(=O)N2CCCC(n3ccnc3C)C2)cn1 (configuration not stated),-4.96,5.26,-7.85,7.54,8.5,0.36,3.13,3.76,5.42,18.5,-4.86
O=C(COc1cccc2c1CCC2=O)NCCSc1ccccc1,-1.44,5.26,7.61,-2.93,-2.63,10.7,8.92,20.8,-2.13,7.79,-5.02
